HSP90 inh = blocks HSP90-mediated luciferase refolding in reticulocyte lysate; Rabbit reticulocyte lysate, luciferase refolding luminescence, 3 h; inhibition, % at 5.6 µM; 290,000 compounds, 0.91% hits; AID 1789;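 active means inhibition above the screen-wide mean plus 3 SD, computed separately per campaign, cut at about 16% in these data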;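 further: 0% = DMSO wells and 100% = 60 µM geldanamycin wells; inhibitors lower the luminescence because luciferase stays unfolded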
LGR2 inh = inhibitors of bursicon-induced Drosophila LGR2 receptor cAMP signaling. inhibition, % at 9.99 µM. AID 720647. HEK293 LGR2, CRE-luciferase, bursicon-stimulated, 4 h. 380,000 compounds, 0.35% hits;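 active means drop in luminescence signal, shown as inhibition above about 50% in the replicate tests, limit read from the data, passing the limit was not always enough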;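 further: agonist challenge used bursicon conditioned medium at about half maximal strength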
TROY NFkB inh = TROY signaling inhibition; Q293 LMP1-TROYcd NF-kB luciferase reporter, 4 h; inhibition, % at 10 µM; 360,000 compounds, 0.98% hits; AID 1347056;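 active means compounds whose plate-normalised and pattern-corrected inhibition of the luciferase reporter signal at the single screening dose is 50% or more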
TWEAK-Fn14 inh = blocks TWEAK-Fn14 interaction in a reporter cell assay. inhibition, % at 10 µM. 360,000 compounds, 2% hits. AID 1159606. TWEAK-stimulated Fn14 reporter cells, luciferase luminescence, 8 h; in the data active means inhibition above about 50%
* = called active by the depositor; ? = inconclusive; nt = no result shown. The list is not random: actives were taken first. Their share in the collection is about 2.2%.

SMILES | HSP90 inh | LGR2 inh | TROY NFkB inh | TWEAK-Fn14 inh
O=C(Nc1cccc(C(=O)NC2CC2)c1)c1ccc(Cl)c(S(=O)(=O)N2CCOCC2)c1 | nt | -4.1 | -5.7 | 1.5
Cc1ccc(Nc2nc(NCc3ccco3)c3ccccc3n2)cc1 | 4.5 | 95.7* | 69.7* | 84.8*
Cc1cccc(/C=C/c2ccccc2)n1 | nt | -65.8 | -48.6 | -8.4
C[C@@H]1CCCCO[C@H](CN(C)C(=O)c2ccncc2)[C@@H](C)CN([C@H](C)CO)C(=O)c2cc(NC(=O)NC3CCCCC3)ccc2O1 | nt | 7.9 | nt | nt
Cc1nc2cc(NC(=O)N3c4ccccc4CC3C)ccc2n1C (stereo not drawn) | 12.9 | 11.7 | 38.5 | 57.3*
CN(C)S(=O)(=O)N1CCC(Oc2ccc(C(=O)NC3CCOC(C)(C)C3)cc2)CC1 (stereo not drawn) | -0.8 | -1.2 | 3.6 | -8.4
C[C@@H]1CCCCO[C@@H](CN(C)C(=O)Nc2ccc3c(c2)OCO3)[C@@H](C)CN([C@@H](C)CO)C(=O)c2cc(NC(=O)c3ccccc3)ccc2O1 | nt | -30.3 | nt | nt
Cc1cccc(OCC(=O)NCCNC(=O)c2ccco2)c1 | -2.3 | 7.1 | -14.2 | 25.0
CNC[C@H](CC1CCCCC1)NC[C@H](Cc1ccccc1)NCCC12CC3CC(CC(C3)C1)C2 | 3.6 | 101.3* | 41.7 | -42.7
CC(O)CC(=O)OC[C@]12CC[C@H]3[C@@](C)(CC[C@H]4C(C)(C)CCC[C@]34C)[C@@H]1CC(C1=CC(=O)OC1O)O2 (stereo partly drawn) | nt | nt | 88.9* | 106.0*
CCC(=O)N1CC(=O)N2[C@H](CO)[C@@H](c3ccc(-c4cccnc4)cc3)[C@H]2C1 | nt | -7.9 | nt | nt
COc1ccc(C=C(C(C)=O)C(=O)c2ccccc2)cc1 | nt | 17.3 | -2.4 | 27.6
CCCNC(=O)N1CC2(CN(S(C)(=O)=O)C2)c2c(n(C)c3cc(OC)ccc23)[C@H]1CO | nt | 11.6 | nt | nt
Cc1ccc(NC(=O)c2ccccc2NS(=O)(=O)c2ccc(F)cc2)cc1S(=O)(=O)N1CCCCC1 | -4.1 | ? | 60.3* | 72.2*
c1ccc(-c2noc(-c3cccnc3)n2)nc1 | 2.1 | nt | -2.3 | 32.3
Cn1nnnc1Sc1ncnc2scc(-c3ccc[nH]3)c12 | nt | 45.0 | -1.3 | 70.5*
COC(=O)c1c(-c2cccc3ccccc23)csc1NC(=O)Cc1ccc(OC)c(OC)c1 | 10.0 | nt | 39.7 | 74.8*
COc1cc(C(=O)Nc2cccc(C)n2)ccc1OCC(=O)N1CCOCC1 | nt | -6.0 | -5.0 | 16.6
COc1ccc(NC2=C(C(C)=O)C(c3ccccc3)C(C(C)=O)C(C)(O)C2)cc1 (stereo not drawn) | -1.6 | -18.0 | 2.0 | -3.8
CC(=O)c1sc(NC(=O)CCS(=O)(=O)c2ccc(Cl)cc2)nc1C | nt | -6.4 | -14.4 | 13.4
CCOC(=O)C1CCN(c2c(Nc3ccc4c(c3)OCCO4)c(=O)c2=O)CC1 | 11.7 | -17.2 | 62.5* | 80.5*
C=CCOC(=O)c1[nH]c2c(c1C)C(=O)CC(c1cc(OC)c(OC)c(OC)c1)C2 (stereo not drawn) | -0.4 | nt | 46.1 | 64.2*
COc1ccc(Cl)cc1NC(=O)c1cnc2n(c1=O)CCS2 | nt | 12.8 | 47.7 | 53.5*
COC(=O)C[C@H]1C[C@@H]2c3cc(NC(=O)c4cccnc4)ccc3O[C@@H]2[C@H](CO)O1 | nt | 1.3 | nt | nt
c1ccc(N2CCN(c3ncnc4sc5c(c34)CCC5)CC2)cc1 | 4.5 | nt | 44.0 | 58.8*
SMILES | HSP90 inh | LGR2 inh | TROY NFkB inh | TWEAK-Fn14 inh
CCOc1ccc(-c2nc(CSCC(=O)N3CCN(c4cccc(OC)c4)CC3)c(C)o2)cc1 | 24.0* | 7.6 | 52.7* | 59.5*
O=S(=O)(Nc1ccccc1)c1ccc(-c2cnc(C3CC3)o2)cc1 | 3.8 | 12.0 | 19.0 | 25.8
CC1(C)COC(/C=C/c2ccc([N+](=O)[O-])cc2)=N1 | 2.8 | -10.1 | -66.4 | 62.0*
C/C(=C\c1ccc(Br)cc1)C(=O)c1c(C)cc(C)[nH]c1=O | -1.0 | 44.1 | 45.1 | 52.0*
O=C(NCC[C@H]1CC[C@H](NC(=O)C2CCOCC2)[C@H](CO)O1)Nc1ccc(Cl)cc1 | nt | -5.2 | nt | nt
O=C(NC12CC3CC(CC(C3)C1)C2)c1ccco1 | -2.9 | -2.0 | -3.4 | 10.3
CCC(C)C(NS(=O)(=O)c1ccc(C)cc1)C(=O)O (stereo not drawn) | 0.4 | -7.6 | 3.3 | 6.8
C/C(=N\NC(=S)NC1CCCCC1)c1ccccc1 | -4.2 | -7.2 | 54.1* | 46.8
COc1ccc(C(=O)NCCn2cc(SCC(=O)Nc3cc(C)on3)c3ccccc32)cc1OC | 4.0 | nt | 5.0 | 6.0
COc1ccccc1-c1ccc(OCCCN2CCC(C(O)(c3ccccc3)c3ccccc3)CC2)cc1 | nt | 61.8* | nt | nt
CCOc1ccc(NC(=S)Nc2ccc(OCC)cc2)cc1 | 0.5 | -1.5 | 6.2 | -0.4
COc1ccc(N2CCN(C(=O)c3cc(-c4ccc(F)cc4)[nH]c3C)CC2)cc1 | -3.8 | -15.0 | 6.8 | 49.9
CCn1nc([N+](=O)[O-])c(C(C#N)c2nc3cc(C(F)(F)F)ccc3s2)c(Cl)c1=O (stereo not drawn) | 3.2 | 6.0 | 64.7* | -12.3
COc1ccc(C(=O)NCCNC(=O)c2ccc(OC)cc2)cc1 | nt | -8.8 | 3.5 | -19.1
O=C(CSc1nnc(Cn2nnc3ccccc32)o1)N(Cc1ccc(F)cc1)c1ccccc1 | 2.3 | nt | 42.8 | 56.2*
COc1ccc(-c2[nH]ncc2-c2ccc3c(c2)OCCO3)c(O)c1 | -1.0 | ? | 60.9* | 77.7*
O=c1c(Cl)c(Cl)cnn1Cc1ccc(F)cc1 | 4.8 | ? | 1.9 | 80.5*
O=[N+]([O-])c1ccc(N=Nc2ccc(O)c3ccccc23)cc1 | nt | nt | 33.5 | 69.4*
COc1ccc(N2CCN(S(=O)(=O)c3cccc4cccnc34)CC2)cc1 | -0.9 | -14.6 | -2.8 | 2.5
CCCCNc1c(-c2ccc(OC)c(Sc3ccc(OC)cc3)c2)nc2ccccn12 | nt | -15.1 | 6.8 | 57.2*
CNC(=O)c1c(O)c2cccc3c2n(c1=O)CC3 | 2.8 | nt | nt | 53.1*
O=C(COC(=O)c1ccccc1NS(=O)(=O)c1cccs1)NCC12CC3CC(CC(C3)C1)C2 | 0.0 | 31.8 | 60.5* | 29.7
Cc1cc(-c2ccccc2)n(-c2cc(N/N=C/c3ccccc3O)ncn2)n1 | 1.7 | 12.8 | 41.8 | 68.7*
NNC(=O)c1cn2ccccc2n1 | -1.9 | nt | -28.4 | -17.5
CSc1ncc(Cl)c(C(=O)Nc2ccc(C)c(C)c2)n1 | -4.0 | 3.8 | -12.8 | -10.3
SMILES | HSP90 inh | LGR2 inh | TROY NFkB inh | TWEAK-Fn14 inh
COc1ccc(-c2csc(NC(=O)CSCc3c(C)noc3C)n2)cc1OC | 0.3 | -11.1 | 15.8 | -8.1
O=Cc1nccc2ccccc12 | nt | 0.8 | -2.9 | -9.4
Oc1ccc(-c2csc(Nc3ccc4c(c3)OCO4)n2)c(O)c1 | nt | -88.5 | -22.1 | 15.0
C/C(=N\Nc1cc(C)nc(-c2ccccc2O)n1)c1ccccc1O | -1.1 | 2.7 | 16.0 | 54.8*
C[C@H](CO)N1C[C@H](C)[C@H](CN(C)S(=O)(=O)c2ccccc2)Oc2ccc(N(C)C)cc2CC1=O | nt | -8.2 | nt | nt
CCOc1ccc(N(C)S(=O)(=O)c2ccc(C)c(C(=O)OCC(=O)c3c[nH]c4ccccc34)c2)cc1 | 1.9 | 7.6 | 22.7 | 78.8*

From PubChem
